# Where a structure was tested more than once in an assay, its records may differ in their call. The source made the active and inactive calls. How the source made its calls: active means hit-call score of the fitted dose curve at least 0.9, where 1 is the maximum; inactive means score below 0.9.
# Assay: ATG_PXRE_CIS: Attagene CIS-FACTORIAL HepG2 Assay for human Pregnane X Receptor Element (PXRE) (AID 2282957)
# Conditions: HepG2 Attagene CIS-FACTORIAL PXRE reporter, mRNA; actives raise or lower the signal
# Method: ATG_CIS is a cell-based, multiplexed-readout assay that uses HepG2, a human liver cell line, with measurements taken at 24 hours after chemical dosing in a 24-well plate.ATG_PXRE_CIS is one of 52 assay component(s) measured or calculated from the ATG_CIS assay. It is designed to make measurements of mRNA induction, a form of inducible reporter, as detected with fluorescence intensity signals by Reverse transcription polymerase chain reaction (RT-PCR) and Capillary electrophoresis technology.Data from the assay component ATG_PXRE_CIS was analyzed into 1 assay endpoint. This assay endpoint, ATG_PXRE_CIS, was analyzed with bidirectional fitting relative to DMSO as the negative control and baseline of activity. Using a type of inducible reporter, measures of mRNA for gain or loss-of-signal activity can be used to understand the reporter gene at the transcription factor-level as they relate to the gene NR1I2. Furthermore, this assay endpoint can be referred to as a primary readout, because this assay has produced multiple assay endpoints where this one serves a reporter gene function. To generalize the intended target to other relatable targets, this assay endpoint is annotated to the nuclear receptor intended target family, where the subfamily is non-steroidal.
# Human liver HepG2 cells are transiently transfected with multiple reporter transcription units (MRTUs) in 6-well plates using FuGene 6 reagent (Roche; 3 ml FuGene/1 mg DNA). The MRTU constructs are regulated by a cis-regulating element (promoter). […] A major difference between the CIS and TRANS system is that in CIS activities of endogenous TFs are measured, whereas the TRANS assay evaluates changes in activities of exogenous, chimeric NR-Gal4 proteins. […] At the end of 24 hour incubation, total RNA was isolated using TriZol reagent (Invitrogen). The isolated RNA is then reverse-transcribed using oligo(dT) primer and Mo-MLV reverse transcriptase (Invitrogen) with DNAse I (Ambion) treatment for 30 min. The one-tenth of the produced cDNA was amplified by PCR using Taq DNA polymerase (Invitrogen) and two reporter sequence-specific primers. The PCR products were fluorescently labeled by primer extension with 6-arboxyfluorescein (6-FAM) 5'-labeled reporter sequence-specific primer (2 min at 95 C, 20 s at 68 C and 10 min at 72 C) and these products were digested with 5U of HpaI (New England Biolabs) for 2h at 37 C. The fragments were purified using Qiaquick PCR columns (Qiagen), analyzed on an ABI 3130xL genetic analyzer (Applied Biosystems) with peak positions identified by using a set of X-rhodamine (ROX)-labeled MapMarker1000 molecular weight standards (BioVentures). The raw capillary electrophoresis data was processed using Attagraph software (Attagene).
Structure (SMILES),outcome,AC50
CC(C)O.CC(C)O.OCCN(CCO)CCO.OCCN(CCO)CCO.[Ti],inactive,
Nc1cccnc1,,40.2 µM (active)
CCCCC(CC)C(=O)Cl (stereo not given),inactive,
C1CCC(C2CCCCC2)CC1,inactive,
CC(O)(CS(=O)(=O)c1ccc(F)cc1)C(=O)Nc1ccc(C#N)c(C(F)(F)F)c1 (stereo not given),,3.99 µM (active)
CCOC(=O)OC1=C(c2cc(C)ccc2C)C(=O)NC12CCC(OC)CC2 (stereo not given),inactive,
CC(C)(C1CCC(O)CC1)C1CCC(O)CC1 (stereo not given),,35.3 µM (active)
CCCCCCCCCCCCc1cccc(S(=O)(=O)O)c1,,17.9 µM (active)
CC(=O)CN(CC(C)=O)N=O,inactive,
O=C1C=CC(=O)c2ccccc21,inactive,
C#CCOC(=O)/C=C(C)/C=C/CC(C)CCCC(C)C (stereo not given),inactive,
C#CCO,inactive,
Nc1ccc(-c2ccccc2)cc1,,30.1 µM (active)
CC(C)(COCC1CO1)COCC1CO1 (stereo not given),,27.3 µM (active)
CCOC(=O)C(SP(=S)(OC)OC)c1ccccc1 (stereo not given),,1.77 µM (active)
O=S(=O)(c1ccc(Cl)cc1)c1cc(Cl)c(Cl)cc1Cl,,1.59 µM (active)
CC(C=O)Cc1ccc2c(c1)OCO2 (stereo not given),,17 µM (active)
CNC(=O)N(C)c1nc2ccccc2s1,,27.5 µM (active)
O=C(CCl)NCO,inactive,

Structure (SMILES),outcome,AC50
CC(C)=CC1C(C(=O)OCc2cccc(Oc3ccccc3)c2)C1(C)C (stereo not given),,3.43 µM (active)
Cc1c([N+](=O)[O-])c(C)c([N+](=O)[O-])c(C(C)(C)C)c1[N+](=O)[O-],,1.54 µM (active)
O=NN1CCCCCCC1,,47.4 µM (active)
C=CC(Cl)CCl (stereo not given),,3.12 µM (active)
Cc1cc(Cl)ccc1N,inactive,32.8 µM (active)
COC(F)(C(F)(F)C(F)(F)F)C(F)(C(F)(F)F)C(F)(F)F (stereo not given),inactive,
CCCCCCCCCCCCN(C)C,,58.6 µM (active)
CCOP(=S)(OCC)OP(=S)(OCC)OCC,,1.11 µM (active)
O=C(NC(=O)c1c(F)cccc1F)Nc1cc(Cl)c(F)c(Cl)c1F,,20.2 µM (active)
CC(C)(C)c1ccccc1O,,23.9 µM (active)
O=c1[nH]c(=O)n(Cl)c(=O)n1Cl,inactive,52.5 µM (active)
CC1(C)[C@H](/C=C2\CCSC2=O)[C@@H]1C(=O)OCc1coc(Cc2ccccc2)c1,,0.143 µM (active)
O=C(NC(=O)c1c(F)cccc1F)Nc1ccc(Cl)cc1,inactive,
COc1ccccc1N,inactive,59.1 µM (active)
Clc1cnc(Oc2ccc(Oc3ncc(Cl)cc3Cl)cc2)c(Cl)c1,,9.96 µM (active)
C[N+](C)(C)Cc1ccccc1,inactive,
O=C(O)COc1ccc(Cl)cc1,inactive,
CCC(C)(C#N)N=NC(C)(C#N)CC (stereo not given),,22 µM (active)
